The list is not random: actives were taken first. Their share in the collection is about 2.6%.
LMP1 NFkB inh = EBV LMP1-driven NF-kappaB luciferase reporter inhibitors, primary screen, cell-based, luminescence, single point; LMP1-induced NF-kappaB luciferase reporter cells; inhibition, % at 12.5 µM; hit rate 0.69% among 350,000; in the data active means inhibition above about 41%;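 further: 0% = neutral control wells and 100% = reference inhibitor control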
LGR2 antag = inhibitors of bursicon-induced LGR2 CRE-luciferase signal, primary screen, cell-based, HEK293, CRE-luciferase reporter, bursicon stimulation; hit rate 0.35% among 380,000; inhibition, % at 9.99 µM; AID 720647, 2013; Drosophila bursicon receptor LGR2 (rickets); bursicon-stimulated, 4 h;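 active means drop in luminescence signal, shown as inhibition above about 50% in the replicate tests, limit read from the data, passing the limit was not always enough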;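 further: agonist challenge used bursicon conditioned medium at about half maximal strength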
TWEAK-Fn14 inh = inhibitors of TWEAK-Fn14 signaling, primary screen, luciferase reporter cells, uHTS; TWEAK-stimulated Fn14 reporter cells, luciferase luminescence, 8 h; hit rate 2% among 360,000; inhibition, % at 10 µM; in the data active means inhibition above about 50%
HSP90 refold inh = HSP90 inhibitors, primary screen, cell lysate, luminescence | hit rate 0.91% among 290,000 | inhibition, % at 5.6 µM | Rabbit reticulocyte lysate, luciferase refolding luminescence, 3 h;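 active means inhibition above the screen-wide mean plus 3 SD, computed separately per campaign, cut at about 16% in these data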;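 further: 0% = DMSO wells and 100% = 60 µM geldanamycin wells; inhibitors lower the luminescence because luciferase stays unfolded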
aDG glyco act = activators of alpha-DG glycosylation, primary screen, uHTS, Pro5-aDG cells, AlphaScreen; alpha-DG glycosylation AlphaScreen (IIH6); 0% Pro5, 100% B10-LARGE cell signal; activation, % at 10 µM; hit rate 0.22% among 360,000;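 active means activation of at least 8% versus controls, or a plate z-score of at least 8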;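 further: Pro5 are CHO cells carrying HIG-tagged alpha-DG that lacks glycosylation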
TROY NFkB inh = inhibitors of TROY-driven NF-kB signaling, primary screen, Q293 LMP1-TROYcd cells, NF-kB luciferase, uHTS | inhibition, % at 10 µM | Q293 LMP1-TROYcd NF-kB luciferase reporter, 4 h | hit rate 0.98% among 360,000;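 active means compounds whose plate-normalised and pattern-corrected inhibition of the luciferase reporter signal at the single screening dose is 50% or more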
Numbers without * were called inactive; ? = inconclusive; . = no result given.

SMILES	LMP1 NFkB inh	LGR2 antag	TWEAK-Fn14 inh	HSP90 refold inh	aDG glyco act	TROY NFkB inh
COc1ccccc1C(=O)Nc1ccc2c(c1)OC[C@@H](C)N(C)C[C@H](C)[C@@H](OC)CN(C)C2=O	.	10.8	.	.	.	.
Cn1c(N2CCN(c3ccccn3)CC2)nc2c1c(=O)n(Cc1ccc(Cl)cc1)c(=O)n2C	13.6	.	52.3*	6.5	0.1	53.9*
Cn1cnnc1SCC(=O)OCN1C(=O)c2ccccc2C1=O	-3.4	21.9	-1.4	0.9	0.1	2.4
COC(=O)C[C@H]1CC[C@H]2[C@@H](COC[C@H](O)CN2S(=O)(=O)c2cn(C)cn2)O1	.	0.8	.	.	.	.
Cc1ccc(C(=O)NC(C#N)=C(Cl)Cl)cc1	.	105.7*	.	1.2	.	.
COc1ccc2cc(C(=O)NCc3ccccc3)c(=Nc3ccc(C(=O)O)cc3)oc2c1	-7.2	-36.9	58.9*	0.7	-0.8	-46.1
O=C(COc1ccccc1)Nc1nc(-c2ccc(S(=O)(=O)N3CCOCC3)cc2)cs1	15.4	.	49.1	6.8	0.1	37.4
C[C@@H]1C[C@@H]2OC(=O)[C@]3(C)[C@H]2[C@@H](OC3(C)O)[C@]2(C)C(=O)C=C[C@H]12 (stereo partly drawn)	-3.0	19.3	2.4	.	0.1	9.7
COc1ccc2nc(NC(=O)CSc3nc4ccccc4o3)sc2c1	-7.7	.	35.0	13.9	1.0	68.2*
CC(C)(S)[C@@H](N)C(=O)O	55.0*	9.3	-0.1	-0.6	-0.1	3.0
CCCNC(=O)N1[C@H](CNC(C)=O)[C@@H](c2ccccc2)[C@@H]1CO	.	-6.8	.	.	.	.
Cc1cc(-c2nnc(SCC(=O)Nc3ccccc3C(F)(F)F)o2)c(C)n1-c1ccccc1	15.2	.	91.6*	8.7	-0.1	69.7*
C[C@@H]1CN([C@H](C)CO)C(=O)Cc2cc(NC(=O)Nc3ccc(F)cc3)ccc2O[C@H]1CN(C)C(=O)Nc1ccc2c(c1)OCO2	.	-7.9	.	.	.	.
C[C@@H]1CN([C@@H](C)CO)C(=O)Cc2cc(NC(=O)NC3CCCCC3)ccc2O[C@H]1CN(C)CC1CCCCC1	.	-8.9	.	.	.	.
CC1=C(C(=O)Nc2ccccc2)C(c2ccco2)C(C#N)=C(SCc2ccccc2)N1 (stereo not drawn)	.	.	.	-0.5	.	.
Cc1ccccc1N(Cc1cc(=O)[nH]c2ccccc12)C(=O)CCl	7.8	36.6	69.7*	0.0	0.2	-4.6
COc1ccc(NC(=O)c2cc(-c3cc(C)cc(C)c3O)n[nH]2)cc1Cl	-11.6	.	81.8*	-2.3	0.7	63.9*
COc1cc(OC)nc(Nc2nc(C(N)Cc3ccc(C(F)(F)F)cc3)cs2)n1 (stereo not drawn)	.	31.3*	-28.1	.	0.9	-4.7
CC(C)(C)n1nc2c(c1NC(=O)c1ccc(Cl)c([N+](=O)[O-])c1)CS(=O)(=O)C2	-4.2	-12.7	53.9*	-4.9	0.3	48.9
O=C(NCc1ccccc1Cl)C1CCN(C(=O)c2sccc2-n2cccc2)CC1	-5.0	-1.4	0.9	-0.4	-0.1	5.5
COc1ccc(-n2nnnc2C(c2cc3ccccc3o2)N2CCN(C/C=C/c3ccccc3)CC2)cc1 (stereo not drawn)	.	-4.7	14.1	.	-0.5	13.8
COCC#Cc1ccc([C@H]2[C@H]3CN(C(=O)C4CC4)CC(=O)N3[C@H]2CO)cc1	.	-2.6	.	.	.	.
C[C@H](CO)N1C[C@H](C)[C@@H](CN(C)Cc2ccc3c(c2)OCO3)Oc2ccc(NS(=O)(=O)c3cn(C)cn3)cc2C1=O	.	0.6	.	.	.	.
COc1ccc(S(=O)(=O)N2CCCC(C(=O)NCc3ccco3)C2)cc1Cl (stereo not drawn)	0.7	4.3	86.2*	3.9	0.3	-7.7
Cc1nn(-c2ccccc2)c(Cl)c1/C=N/Nc1ccc(S(=O)(=O)Nc2ccccc2C(=O)O)cc1[N+](=O)[O-]	-0.4	-5.0	-3.6	-1.9	0.3	52.1*
SMILES	LMP1 NFkB inh	LGR2 antag	TWEAK-Fn14 inh	HSP90 refold inh	aDG glyco act	TROY NFkB inh
C[C@H]1CN([C@@H](C)CO)C(=O)c2cccc(NC(=O)c3ccc(-c4nccs4)cc3)c2O[C@H]1CN(C)S(=O)(=O)c1cccs1	.	-5.7	.	.	.	.
COc1cc(Cn2c3ccc(NC(=O)CC(C)(C)C)cc3c(=O)n2C)ccc1F	.	3.8	-3.2	.	0.1	-11.0
CC(C)c1nc(NCc2ccccc2)c(C#N)c2c1CCCC2	-24.5	.	-12.7	-3.0	0.0	-8.5
O=C(CCCCl)Nc1nc(-c2ccc3c(c2)OCCO3)cs1	-17.6	-71.3	51.3*	-2.2	-0.1	23.9
COCC#Cc1ccc2c(c1)O[C@@H](CN(C)CC1CCOCC1)[C@H](C)CN([C@@H](C)CO)S2(=O)=O	.	-5.7	.	.	.	.
Cc1cccc(S(=O)(=O)N2CCCc3ccccc32)c1	48.0*	6.9	6.9	7.7	-0.1	-1.9
Cc1cc(C)cc(NC(=O)Cn2c(SCc3cc(C)ccc3C)nc3ccncc32)c1	.	.	.	16.1*	.	.
CC(C)c1ccc(C2c3[nH]c4ccccc4c3C[C@H]3C(=O)N(c4ccccc4C(=O)N4CCC[C@H]4C(=O)O)C(=O)N23)cc1 (stereo partly drawn)	-8.9	-32.3	43.7	0.5	0.1	66.7*
CC(=O)Nc1ccc(S(=O)(=O)c2ccnc3cc(Cl)ccc23)cc1	13.9	?	77.2*	.	0.6	22.2
Cc1cc(NC(=O)c2ccc(Cn3cc([N+](=O)[O-])cn3)o2)no1	0.9	-3.7	3.0	-0.3	0.0	11.2
O=C(Cn1ccc2ccccc2c1=O)Nc1ccc2c(c1)OCO2	-3.1	.	8.2	-0.6	-0.2	3.9
COCCNC(=O)Cn1nc(-c2ccccc2OC)ccc1=O	3.6	5.7	-5.8	3.1	-0.2	22.1
Cc1cc2ncc(-c3ccc(Cl)cc3)cn2n1	-7.4	-58.6	-6.2	1.4	0.0	-53.0
O=C(NCc1ccncn1)[C@@H]1[C@@H](CO)[C@@H]2Cn3c(cccc3=O)[C@H]1N2CC1CC1	.	-1.6	.	.	.	.
CC(C)NC(=O)Nc1ccc2c(c1)CC(=O)N([C@H](C)CO)C[C@H](C)[C@@H](CN(C)S(C)(=O)=O)O2	.	-13.6	.	.	.	.
O=C(Nc1ncc(Cc2cccc([N+](=O)[O-])c2)s1)c1ccco1	-16.7	-44.6	-24.6	1.8	0.9	-36.3
C/C(=N\NC(N)=O)c1ccc(-n2ccnc2)cc1	13.0	39.2	-0.6	-5.0	-0.3	-1.6
C[C@@H]1CN([C@H](C)CO)S(=O)(=O)c2ccc(-c3ccc(C(=O)N(C)C)cc3)cc2O[C@@H]1CN(C)C(=O)C1CC1	.	-20.5	.	.	.	.
CCCNC(=O)N[C@@H]1CC[C@@H](CC(=O)NCCc2ccccc2)O[C@@H]1CO	.	6.1	.	.	.	.
COc1cc(SC#N)ccc1N=Cc1c(C)[nH]n(-c2cccc3ccccc23)c1=O	.	.	.	16.4*	.	.
Cc1cc(C)nc(CCNC(=O)c2cc(COc3ccc(F)cc3Cl)on2)n1	-8.1	-1.0	-21.0	-5.7	0.0	76.2*
O=C(NCC(F)(F)F)[C@H]1[C@H](CO)[C@H]2Cn3c(cccc3=O)[C@H]2N1Cc1cccc(F)c1	.	-5.0	.	.	.	.
